Experimental data as given in PubChem BioAssay.
Active and inactive are the calls of the source. No rule for the calls is given here.

Test: blockers of DNA damage checkpoint Chk1 activation – imaging, HeLa, hydroxyurea, phospho-Chk1 nuclear intensity, primary screen (AID 1187); also: test concentration not given here
Settings: hydroxyurea-induced phospho-Chk1 immunofluorescence imaging, higher = more signal
For CN(C)C(=O)[C@@]1(CCC(=O)OC(C)(C)C)N=C(c2ccc(OCCCO)cc2)O[C@H]1c1ccccc1, the z-score was 0.0613 (inactive).
With O=C1OCCC/C=C\[C@H]2OC34C=CCN(Cn5nnc6ccccc65)C(=O)[C@H]3N(CCCCCO)C(=O)[C@@H]4C12 (stereo not given in full) the z-score was 0.888 (inactive).
In the case of C=C[C@H](C)[C@@H](O)c1ccc(O)c2ccccc12, the z-score is reported as 0.841 (inactive).
In the case of COc1ccc(CCNC(=O)[C@@]2(Sc3ccc(C)cc3)CC(=O)N(Cc3ccccc3Cl)[C@@H]2c2ccc(CO)cc2I)cc1, the z-score is reported as 0.606 (inactive).
In the case of COCCOC(=O)N1C(=O)[C@@]2(c3cc(C#CCNC(N)=O)ccc31)[C@H](C(=O)N1CCN(c3ncccn3)CC1)[C@H]1C(=O)O[C@H](c3ccccc3)[C@H](c3ccccc3)N1[C@@H]2c1ccccc1OCCO, the z-score is reported as 0.886 (inactive).
For CCCCCN1CC=CC23O[C@@H]4/C=C\CCCOC(=O)C4[C@H]2C(=O)N(CCCCCCO)[C@@H]3C1=O (stereo not given in full), the z-score was -0.702 (inactive).
With O=C1N(CCS(=O)(=O)c2ccccc2)Cc2ccccc2C[C@]12N=C(c1ccc(OCCCO)cc1)O[C@@H]2c1ccccc1 the z-score was -0.709 (inactive).
For COC(=O)[C@@]1(Cc2ccccc2N=[N+]=[N-])COC(c2ccc(OCCCO)cc2)=N1, the z-score was 0.135 (inactive).
For C=C(CCCC)C(=O)CC[C@H](OC(=O)c1cccnc1)c1cccc(OCCO)c1, the z-score was -0.249 (inactive).
In the case of CCOC(=O)C[C@H]1[C@H](OC(=O)c2ccc(-c3ccccc3)cc2)[C@@H](NC(=O)c2ccc3ccccc3c2)c2cc(OCCCO)ccc2N1C(=O)Cc1ccc(OC)cc1, the z-score is reported as 0.0873 (inactive).
